According to the supplement of paper PMC10849652:
Targets with a hit are over-represented here; the source holds about 7,900 in all. About 0.6% of all pairs of compound and target were hits. Values without a mark were called inactive.

Assays:
Experiment in all cases: log2 fold change, soluble protein after heating vs DMSO (PISA); higher = thermal stabilisation; K562 cells, 10 uM, 30 min; active = over 0.2 and 3.5 SD of the protein, either way, in both replicates (recomputed)
[1] = compound: CC[C@@H]1C(=O)N(C)c2cnc(Nc3ccc(C(=O)NC4CCN(C)CC4)cc3OC)nc2N1C1CCCC1
In short: (§1)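 K562 cells at 2×10^6 cells/mL were given 10 μM compound for 30 min. Aliquots then went through 3 min of heating across 48°C-58°C, were pooled, and were extracted in PBS with 0.5% NP-40 at 4°C, and the supernatant after 21,000xg for 90 min was quantified by TMTpro 16plex LC-MS/MS with channel sums equalised. Thermal stability relative to control samples, from duplicates, is given as log2 fold change.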

volasertib = compound: CC[C@@H]1C(=O)N(C)c2cnc(Nc3ccc(C(=O)N[C@H]4CC[C@H](N5CCN(CC6CC6)CC5)CC4)cc3OC)nc2N1C(C)C [volasertib]
In short: as §1

[2] = compound: CC[C@H](C)N1C=C(C2=C(C=C(C=C21)C3=CN=C(C=C3)N4CCNCC4)C(=O)NCC5=C(C=C(NC5=O)C)C)C
In short: as §1

epoxomicin = compound: CC[C@H](C)[C@@H](C(=O)N[C@@H]([C@@H](C)O)C(=O)N[C@@H](CC(C)C)C(=O)[C@]1(CO1)C)NC(=O)[C@H]([C@@H](C)CC)N(C)C(=O)C [epoxomicin]
In short: as §1

[3] = compound: CCn1c(C(=O)N(C2CC2)C2CC2)cc2c3c(ncn3C)c(Nc3cc(C)n(C)n3)nc21
In short: as §1

[4] = compound: CCn1cc(-c2ccnc3[nH]c(-c4cccc(CN(C)C)c4)cc23)c(-c2ccc(NC(=O)N(C)C)cc2)n1
In short: as §1

[5] = compound: CN(C)CC(=O)Nc1ccc2[nH]c(=O)c3ccccc3c2c1
In short: as §1

rosiglitazone = compound: CN(CCOC1=CC=C(C=C1)C[C@H]2C(=O)NC(=O)S2)C3=CC=CC=N3 (racemic) [rosiglitazone]
In short: as §1

[6] = compound: CN1C2=C(C3=C1C(=O)N(N=C3)CC4=CC(=CC=C4)N)SC(=C2)S(=O)C
In short: as §1

[7] = compound: CN1CCC(CNc2ccc3ncc(-c4cccc(OC(F)(F)F)c4)n3n2)CC1
In short: as §1

Chain of UniProt P42226 (P42226 whole entry, looked up): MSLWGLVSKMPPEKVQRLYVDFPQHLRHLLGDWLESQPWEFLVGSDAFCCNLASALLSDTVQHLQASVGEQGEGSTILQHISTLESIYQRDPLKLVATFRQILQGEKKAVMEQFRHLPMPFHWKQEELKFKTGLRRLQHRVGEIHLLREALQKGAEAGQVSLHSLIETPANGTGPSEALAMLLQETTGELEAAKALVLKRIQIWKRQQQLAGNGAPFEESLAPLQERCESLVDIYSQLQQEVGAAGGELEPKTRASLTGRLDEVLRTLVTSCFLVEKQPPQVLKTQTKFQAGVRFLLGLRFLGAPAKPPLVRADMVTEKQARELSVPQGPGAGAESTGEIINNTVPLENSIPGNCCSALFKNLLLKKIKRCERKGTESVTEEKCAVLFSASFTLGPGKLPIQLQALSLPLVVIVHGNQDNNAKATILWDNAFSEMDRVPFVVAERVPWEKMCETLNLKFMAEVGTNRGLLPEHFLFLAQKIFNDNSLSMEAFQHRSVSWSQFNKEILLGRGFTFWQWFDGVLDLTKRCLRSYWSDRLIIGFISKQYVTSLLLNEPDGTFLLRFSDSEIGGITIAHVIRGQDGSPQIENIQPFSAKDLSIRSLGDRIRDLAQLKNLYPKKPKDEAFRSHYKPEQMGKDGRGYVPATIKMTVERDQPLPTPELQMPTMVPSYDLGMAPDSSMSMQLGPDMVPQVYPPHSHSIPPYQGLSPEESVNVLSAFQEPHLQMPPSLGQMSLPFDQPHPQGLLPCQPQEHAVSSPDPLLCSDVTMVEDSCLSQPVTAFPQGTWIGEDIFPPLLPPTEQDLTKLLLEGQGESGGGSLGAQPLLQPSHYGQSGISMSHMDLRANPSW
Chain of UniProt Q9H4L7 (Q9H4L7 whole entry, looked up): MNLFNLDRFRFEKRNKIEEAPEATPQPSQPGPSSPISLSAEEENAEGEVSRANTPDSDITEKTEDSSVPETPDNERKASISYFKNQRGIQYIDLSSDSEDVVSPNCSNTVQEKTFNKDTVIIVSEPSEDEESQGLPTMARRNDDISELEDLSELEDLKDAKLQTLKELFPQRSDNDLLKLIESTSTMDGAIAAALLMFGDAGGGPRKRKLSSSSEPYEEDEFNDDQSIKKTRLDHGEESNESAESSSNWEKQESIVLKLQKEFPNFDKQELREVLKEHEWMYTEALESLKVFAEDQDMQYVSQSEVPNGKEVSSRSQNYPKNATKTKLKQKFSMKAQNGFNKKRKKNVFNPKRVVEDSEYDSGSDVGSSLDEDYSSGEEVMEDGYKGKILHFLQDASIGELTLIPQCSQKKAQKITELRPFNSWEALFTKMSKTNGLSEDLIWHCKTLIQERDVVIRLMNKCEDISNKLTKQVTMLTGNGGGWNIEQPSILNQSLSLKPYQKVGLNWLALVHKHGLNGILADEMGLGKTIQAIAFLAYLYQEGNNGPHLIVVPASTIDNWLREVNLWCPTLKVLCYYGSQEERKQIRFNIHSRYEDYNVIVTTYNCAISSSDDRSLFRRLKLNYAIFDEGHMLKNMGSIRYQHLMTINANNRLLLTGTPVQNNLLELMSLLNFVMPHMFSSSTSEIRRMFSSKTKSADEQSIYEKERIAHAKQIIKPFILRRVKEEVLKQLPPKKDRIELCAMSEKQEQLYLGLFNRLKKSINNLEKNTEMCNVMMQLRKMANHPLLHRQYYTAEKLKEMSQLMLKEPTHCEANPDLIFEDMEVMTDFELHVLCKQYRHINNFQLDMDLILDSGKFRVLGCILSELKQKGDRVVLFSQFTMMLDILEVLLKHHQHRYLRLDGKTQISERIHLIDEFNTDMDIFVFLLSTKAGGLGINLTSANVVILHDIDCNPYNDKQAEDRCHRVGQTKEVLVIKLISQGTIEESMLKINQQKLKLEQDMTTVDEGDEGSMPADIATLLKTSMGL
Chain of UniProt Q96BW9 (Q96BW9 whole entry, looked up): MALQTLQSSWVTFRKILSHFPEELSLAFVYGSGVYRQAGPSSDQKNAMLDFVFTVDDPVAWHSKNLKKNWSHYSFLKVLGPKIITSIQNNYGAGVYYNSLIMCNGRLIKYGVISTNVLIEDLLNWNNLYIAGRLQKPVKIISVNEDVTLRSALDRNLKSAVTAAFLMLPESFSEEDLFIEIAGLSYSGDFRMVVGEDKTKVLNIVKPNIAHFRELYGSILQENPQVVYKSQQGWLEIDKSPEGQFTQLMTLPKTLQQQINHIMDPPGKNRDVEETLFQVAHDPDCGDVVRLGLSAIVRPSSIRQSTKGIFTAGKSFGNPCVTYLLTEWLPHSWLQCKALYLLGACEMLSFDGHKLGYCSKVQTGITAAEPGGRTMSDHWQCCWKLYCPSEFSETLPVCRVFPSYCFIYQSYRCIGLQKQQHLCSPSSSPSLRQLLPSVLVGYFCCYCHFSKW
Chain of UniProt O75494 (O75494 whole entry, looked up): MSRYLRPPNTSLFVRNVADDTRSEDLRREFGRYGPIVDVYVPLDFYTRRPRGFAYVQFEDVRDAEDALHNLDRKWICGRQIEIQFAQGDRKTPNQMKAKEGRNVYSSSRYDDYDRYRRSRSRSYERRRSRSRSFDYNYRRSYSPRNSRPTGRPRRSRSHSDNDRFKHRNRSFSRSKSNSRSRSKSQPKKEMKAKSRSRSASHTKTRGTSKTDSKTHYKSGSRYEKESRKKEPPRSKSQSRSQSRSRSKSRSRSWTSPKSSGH
Chain of UniProt P08240 (P08240 whole entry, looked up): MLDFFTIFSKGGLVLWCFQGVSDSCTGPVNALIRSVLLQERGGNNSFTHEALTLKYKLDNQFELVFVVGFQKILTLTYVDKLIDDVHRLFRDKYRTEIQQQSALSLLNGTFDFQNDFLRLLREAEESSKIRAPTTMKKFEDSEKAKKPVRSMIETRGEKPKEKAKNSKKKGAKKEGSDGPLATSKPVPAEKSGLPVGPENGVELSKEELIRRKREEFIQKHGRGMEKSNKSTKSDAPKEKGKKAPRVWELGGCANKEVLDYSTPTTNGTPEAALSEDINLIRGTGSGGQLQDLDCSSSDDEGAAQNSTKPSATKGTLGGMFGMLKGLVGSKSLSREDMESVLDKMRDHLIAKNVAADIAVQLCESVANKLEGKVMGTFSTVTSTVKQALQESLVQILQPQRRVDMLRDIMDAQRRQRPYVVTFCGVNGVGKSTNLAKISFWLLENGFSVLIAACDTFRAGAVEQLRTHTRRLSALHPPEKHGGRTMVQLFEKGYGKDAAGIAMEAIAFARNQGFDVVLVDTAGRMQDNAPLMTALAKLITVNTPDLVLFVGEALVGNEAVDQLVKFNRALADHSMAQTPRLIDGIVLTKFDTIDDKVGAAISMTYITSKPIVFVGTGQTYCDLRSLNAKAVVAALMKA
Chain of UniProt Q13428 (Q13428 whole entry, looked up): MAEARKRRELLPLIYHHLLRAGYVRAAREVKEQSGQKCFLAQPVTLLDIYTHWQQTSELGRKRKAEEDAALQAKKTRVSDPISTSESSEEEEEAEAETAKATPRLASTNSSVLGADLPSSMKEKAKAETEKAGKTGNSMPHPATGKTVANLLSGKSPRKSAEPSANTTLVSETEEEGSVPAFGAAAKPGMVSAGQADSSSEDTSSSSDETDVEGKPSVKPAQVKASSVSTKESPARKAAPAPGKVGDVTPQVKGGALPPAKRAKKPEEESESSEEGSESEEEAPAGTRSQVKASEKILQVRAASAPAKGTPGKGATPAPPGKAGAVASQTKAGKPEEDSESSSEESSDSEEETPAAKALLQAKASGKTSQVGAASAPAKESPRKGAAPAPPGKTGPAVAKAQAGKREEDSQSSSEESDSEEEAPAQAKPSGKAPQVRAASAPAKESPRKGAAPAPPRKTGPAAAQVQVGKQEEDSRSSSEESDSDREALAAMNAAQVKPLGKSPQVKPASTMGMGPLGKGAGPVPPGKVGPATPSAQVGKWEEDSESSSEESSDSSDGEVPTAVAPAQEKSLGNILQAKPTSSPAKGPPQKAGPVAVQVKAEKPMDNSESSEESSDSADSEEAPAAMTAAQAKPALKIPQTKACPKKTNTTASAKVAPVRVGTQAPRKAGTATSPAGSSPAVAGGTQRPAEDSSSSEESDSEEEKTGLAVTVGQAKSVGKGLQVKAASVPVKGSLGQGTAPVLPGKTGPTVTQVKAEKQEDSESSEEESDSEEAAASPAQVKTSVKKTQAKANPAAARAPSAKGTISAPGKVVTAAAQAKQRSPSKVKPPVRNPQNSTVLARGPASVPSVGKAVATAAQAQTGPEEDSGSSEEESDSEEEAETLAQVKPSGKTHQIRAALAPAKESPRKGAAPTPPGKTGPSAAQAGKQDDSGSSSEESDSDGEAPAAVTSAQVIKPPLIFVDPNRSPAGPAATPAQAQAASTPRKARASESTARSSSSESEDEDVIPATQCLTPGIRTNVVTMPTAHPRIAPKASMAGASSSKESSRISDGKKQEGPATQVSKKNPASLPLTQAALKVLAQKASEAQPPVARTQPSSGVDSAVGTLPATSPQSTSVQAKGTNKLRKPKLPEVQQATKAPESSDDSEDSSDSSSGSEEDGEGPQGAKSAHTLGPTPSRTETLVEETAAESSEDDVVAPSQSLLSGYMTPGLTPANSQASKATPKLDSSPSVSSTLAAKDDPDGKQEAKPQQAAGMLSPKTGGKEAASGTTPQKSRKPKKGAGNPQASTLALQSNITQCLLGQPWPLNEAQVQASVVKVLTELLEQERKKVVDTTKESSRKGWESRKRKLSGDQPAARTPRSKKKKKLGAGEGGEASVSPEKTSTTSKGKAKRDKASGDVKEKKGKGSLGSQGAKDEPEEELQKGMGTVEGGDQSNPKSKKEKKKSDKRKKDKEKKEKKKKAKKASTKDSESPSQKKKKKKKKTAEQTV
Chain of UniProt Q16842 (Q16842 whole entry, looked up): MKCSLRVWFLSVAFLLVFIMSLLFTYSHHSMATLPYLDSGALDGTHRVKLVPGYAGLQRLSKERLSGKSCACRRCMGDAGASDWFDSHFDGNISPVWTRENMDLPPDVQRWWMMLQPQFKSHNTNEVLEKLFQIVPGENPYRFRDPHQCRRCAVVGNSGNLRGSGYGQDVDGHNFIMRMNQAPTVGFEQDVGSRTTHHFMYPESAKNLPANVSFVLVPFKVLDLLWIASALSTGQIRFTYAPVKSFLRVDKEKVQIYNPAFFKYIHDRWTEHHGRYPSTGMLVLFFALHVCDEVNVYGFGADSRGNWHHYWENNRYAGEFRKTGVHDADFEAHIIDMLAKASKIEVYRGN

Target	log2 fold change [1]	log2 fold change (volasertib)	log2 fold change [2]	log2 fold change (epoxomicin)	log2 fold change [3]	log2 fold change [4]	log2 fold change [5]	log2 fold change (rosiglitazone)	log2 fold change [6]	log2 fold change [7]
SUCLG1 (UniProt P53597)	0.008	-0.044	0.063	0.031	-0.013	-0.012	-0.027	0.037	-0.041	-0.097
SLC25A4 (UniProt P12235)	-0.012	0.06	-0.024	0.009	0.034	0.037	-0.053	-0.001	-0.038	-0.001
SPG11 (UniProt Q96JI7)	0.155	-0.294	0.017	-0.085	0.019	0.141	-0.216	-0.045	0.367	-1.24 (active)
SLC7A6OS (UniProt Q96CW6)	-0.027	-0.084	-0.042	0.01	-0.07	-0.038	0.004	-0.06	-0.05	0.055
SPART (UniProt Q8N0X7)	-0.031	-0.224 (active)	-0.005	-0.123	-0.015	0.014	0.069	0.04	-0.035	-0.052
STK11IP (UniProt Q8N1F8)	-0.224	-0.517 (active)	0.103	0.069	-0.051	-0.006	0.025	0.011	0.026	-0.233
SPG21 (UniProt Q9NZD8)	-0.082	-0.615 (active)	0.065	0.315 (active)	-0.013	0.037	0.018	0.123	-0.098	-0.21
TAMM41 isoform 3 (UniProt Q96BW9)	-0.209	-0.312 (active)	-0.004	0.02	-0.02	0.022	0.013	0.005	-0.052	-0.362 (active)
SRSF6 (UniProt Q13247)	0.011	0.174	0.116	-0.181	-0.004	0.028	-0.08	-0.043	0.207	0.315
SNRNP40 (UniProt Q96DI7)	0.067	0.059	0.026	-0.05	-0.018	-0.033	-0.012	-0.001	-0.029	0.261 (active)
SRSF10 (UniProt O75494)	0.141	0.274	-0.197	-0.408	0.047	0.276	-0.127	-0.073	0.498	0.237
THRAP3 (UniProt Q9Y2W1)	0.03	0.098	-0.137	-0.093	-0.013	0.101	-0.026	-0.007	0.025	-0.058
SMARCAD1 isoform 2 (UniProt Q9H4L7)	-0.085	-0.378 (active)	0.057	0.046	-0.055	-0.1	0.04	0.071	-0.037	-0.1
ST3GAL2 (UniProt Q16842)	-0.28	-0.562 (active)	-0.053	-0.053	-0.038	0.062	0.005	0.011	-0.071	-0.474 (active)
SRSF4 (UniProt Q08170)	0.091	-0.001	0.011	-0.175	-0.068	0.115	-0.09	-0.09	0.205	0.087
SNX6 (UniProt Q9UNH7)	-0.142	-0.047	0.117	0.015	-0.141	-0.131	0.005	0.08	0.016	-0.77 (active)
SNX12 isoform 1 (UniProt Q9UMY4)	-0.124	-0.252 (active)	0.069	0.028	-0.068	0.043	-0.012	0.058	0.045	-0.275 (active)
SLC25A38 (UniProt Q96DW6)	0.013	0.009	-0.002	-0.025	0.048	0	-0.02	-0.028	-0.017	-0.048
TCOF1 isoform 4 (UniProt Q13428)	-0.018	0.034	-0.016	-0.02	0.013	0.063	-0.052	-0.011	0.019	-0.06
STARD9 (UniProt Q9P2P6)	-0.024	0.238	-0.029	0.022	0.064	0.008	0.075	0.015	0.507 (active)	-0.098
SRPRA (UniProt P08240)	-0.116	-0.107	0.007	0.02	-0.07	-0.036	0.032	-0.002	-0.055	0.009
STAT6 (UniProt P42226)	-0.196	-0.594 (active)	-0.02	-0.074	-0.033	0.1	0.093	0.038	0.018	-0.11
STXBP2 isoform 3 (UniProt Q15833)	-0.015	-0.217	0.138	-0.006	-0.083	-0.025	0.02	0.096	0.116	-0.072
TERF2IP (UniProt Q9NYB0)	-0.038	-0.205	0.001	0.081	0.02	0.01	0.045	0.016	0.026	-0.039
TIMM44 (UniProt O43615)	-0.412 (active)	-0.57 (active)	-0.004	0.057	-0.006	-0.091	0.012	0.036	-0.056	-0.886 (active)
SMAD2 (UniProt Q15796)	-0.067	-0.347 (active)	0.065	0.11	-0.032	-0.014	0.014	0.078	-0.158	-0.018
SP3 (UniProt Q02447)	0.03	0.104	-0.019	-0.194	0.025	0.068	-0.074	-0.062	0.058	0.028
